The full ranking holds about 39,000 sequences; the median of “fluorescence intensity (a.u.)” is about 4,300, and the highest 2% start at about 39,000. The list comes from a sample in which the highest values are over-represented; it also holds similar and randomly drawn sequences.

43 sequences from PMC7819943, “Rice protein-binding microarrays: a tool to detect cis-acting elements near promoter regions in rice” can be followed below.

This test deals with T1, OsSMF1 (Oryza sativa, UniProt Q6ZLB0 1-436).
T1 sequence: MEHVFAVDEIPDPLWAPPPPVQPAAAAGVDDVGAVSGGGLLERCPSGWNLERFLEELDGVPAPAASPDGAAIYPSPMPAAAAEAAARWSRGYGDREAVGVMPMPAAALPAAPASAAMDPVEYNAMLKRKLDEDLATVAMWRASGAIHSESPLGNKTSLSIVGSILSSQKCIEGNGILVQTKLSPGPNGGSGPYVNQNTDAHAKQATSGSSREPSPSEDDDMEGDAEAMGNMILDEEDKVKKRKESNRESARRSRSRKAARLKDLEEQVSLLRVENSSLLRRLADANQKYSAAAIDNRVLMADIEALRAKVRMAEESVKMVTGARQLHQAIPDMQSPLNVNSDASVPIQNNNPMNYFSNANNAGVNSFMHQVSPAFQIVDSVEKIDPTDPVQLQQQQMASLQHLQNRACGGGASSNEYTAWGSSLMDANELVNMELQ
Kind of test: protein-binding microarray (RPBM); PBS, 2% BSA, 51.3 ng/ul salmon testes DNA, 50 uM zinc acetate, 200 nM TF, 25 C, 1 h; high values mean tight binding. The note with it: protein: recombinant; tags: N-terminal polyhistidine and DsRed monomer fusion (pET32a); chain copies: 2; label: CyDye5-dUTP incorporated in the synthesized complementary strand; 3' TTTTT single-stranded linker to array surface; dsDNA, one strand shown. An outline of the steps: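 Per-feature fluorescence intensity (arbitrary units), read on an Axon 4000B scanner, is the binding signal. Transcription factors carrying an N-terminal polyhistidine tag and DsRed fusion were expressed in E. coli BL21-CodonPlus and purified on Ni–NTA. A custom Agilent array, made double-stranded by primer extension with Cy5-dUTP and blocked with 2% BSA, was incubated with 200 nM protein in PBS, 2% BSA, salmon testes DNA and 50 µM zinc acetate at 25 °C for 1 h and then washed.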
Turning to “CACCCGCCATCGTGGCGGACATTCCAGTATAGGTACGGCACGGAGTCACCTAGTGCAG”, the binding signal is 6150 fluorescence intensity (a.u.).
Regarding “TTCTCCTCGGCCTCCATGTGCACGTCCATGTGGCGCATGGCGGAGTCACCTAGTGCAG”, the binding signal is 4220 fluorescence intensity (a.u.).
With “GTCAAAACCGCCACGTAGACGCCACGTCATCGAAACCGCCCGGAGTCACCTAGTGCAG” the figure was 40400 fluorescence intensity (a.u.); with “CACTCCAGAACCAAACGTTTGATGACTCTCTGCTTTTGCGCGGAGTCACCTAGTGCAG”, 4570 fluorescence intensity (a.u.); with “GCGTGCCGAAGGTGTGTCCCCTGCACCGGCTCCGGCAGGTCGGAGTCACCTAGTGCAG”, 9960 fluorescence intensity (a.u.).
The value for “GGGCCCCGCAGGCGCAGGCGCAGCGGTACGCCGTCGTCGGCGGAGTCACCTAGTGCAG” was 54200 fluorescence intensity (a.u.).
With “CCCAAAGCTGACGTACAGCACCGACCCGGTCGGCTGCTCGCGGAGTCACCTAGTGCAG” the figure was 4200 fluorescence intensity (a.u.); with “AGAAAAGGAGGAAAAGAATTTCCCTGGGATTTAAAATATTCGGAGTCACCTAGTGCAG”, 26300 fluorescence intensity (a.u.).
Take “ATTAACAATTCAATGGTTCTTGATGTGTTCTACTTAACCTCGGAGTCACCTAGTGCAG”: the binding signal was 3260 fluorescence intensity (a.u.).
For the sequence “TTTCACGAAACCCAGTGATCCTGTCAGGTATCCTATGTACCGGAGTCACCTAGTGCAG”, the binding signal is 3760 fluorescence intensity (a.u.).
For “CCCTTACACCGCCCTGTGAACAGTCACTGACAATCCTGGCCGGAGTCACCTAGTGCAG”, the binding signal was 4330 fluorescence intensity (a.u.).
With “TATGGAGTTTACTATTCTCCTGATTATTACAAAATTTATACGGAGTCACCTAGTGCAG” the figure was 30000 fluorescence intensity (a.u.); with “ATATAAGATGTAACTATTACGATGTTTCATGATACAAGTACGGAGTCACCTAGTGCAG”, 15000 fluorescence intensity (a.u.); with “CAAGAATGTACTGAGTACGTCTCAATCCACGTGTTTGAGCCGGAGTCACCTAGTGCAG”, 4960 fluorescence intensity (a.u.).
With “AATTCTAGGTCCAGCACTGTGCTTACCTGTATAGAAGCCTCGGAGTCACCTAGTGCAG” the figure was 3200 fluorescence intensity (a.u.); with “AATTAATCCATTATTAACAAATGTTTACTGTAGCATCACACGGAGTCACCTAGTGCAG”, 51600 fluorescence intensity (a.u.).
The value for “AACATGATTTAACAGGTAACAGTCGCCCATGCCATTCTTGCGGAGTCACCTAGTGCAG” was 3350 fluorescence intensity (a.u.); that for “AACATATTAGAATATCGGTCTTAAATTAAATCCCATATAACGGAGTCACCTAGTGCAG” was 29100 fluorescence intensity (a.u.); that for “CTTATCAGTCGTAGCTCAACCTATAAGAGGCCTAAATATACGGAGTCACCTAGTGCAG” was 32800 fluorescence intensity (a.u.).
As to “CTAAACAAAGGATGAGGCTATGAGCACCCACCAACCATACCGGAGTCACCTAGTGCAG”, the binding signal was 34200 fluorescence intensity (a.u.).
Regarding “CCTCCTCGCTGCCCAGCCACCGCCGCCCTCCCGTCCCGCGCGGAGTCACCTAGTGCAG”, the binding signal was 3490 fluorescence intensity (a.u.).
With “GTAACGTACGACCGTTGTCATCGTAGACGCTTCCCGGATTCGGAGTCACCTAGTGCAG” the figure was 45700 fluorescence intensity (a.u.); with “CAACAAGCGGGTGGCTGGAAGGTGTGTGTGTGAGAGAGAGCGGAGTCACCTAGTGCAG”, 3180 fluorescence intensity (a.u.).
For “TTAGTATGTGATTAATTTAGTATTAATTATTTAACTATAACGGAGTCACCTAGTGCAG”, the binding signal is 31900 fluorescence intensity (a.u.).
With “ACCAGTACGCATAGCATCATGTTGTTCCTGTGAAAGCATCCGGAGTCACCTAGTGCAG” the figure was 3460 fluorescence intensity (a.u.); with “TTTGACTCCGATTTTATCCGACGTGGCAGCTGACTCAGCGCGGAGTCACCTAGTGCAG”, 25300 fluorescence intensity (a.u.).
In the case of “CATAGCCCTCTGTCGCGGGCGCCGCTGTCCACCGTCCTCCCGGAGTCACCTAGTGCAG”, the binding signal was 43900 fluorescence intensity (a.u.).
With “ACACTCTCGATGTATAGATTCACCCACGAGATGATGTGGCCGGAGTCACCTAGTGCAG” the figure was 6570 fluorescence intensity (a.u.); with “CTCCCTAGTCCACAAAACCTAGTGACGCGGCGAAACCCAACGGAGTCACCTAGTGCAG”, 5660 fluorescence intensity (a.u.).
With “TTAGCCCTTCCTCTCCTGCTTCCGCCCTTCCATGGCAATGCGGAGTCACCTAGTGCAG” the figure was 46700 fluorescence intensity (a.u.); with “TGTGCTCAGCCTTAATTAATTAATCGAGCGAGTCATAAGCCGGAGTCACCTAGTGCAG”, 3460 fluorescence intensity (a.u.).
Take “ACAGGTAGCTCCATATCTTGTTCATATTGACATACACAATCGGAGTCACCTAGTGCAG”: the binding signal was 31500 fluorescence intensity (a.u.).
With “ACGACATGCGTGCAAATGCATTGTAAATTTGTAATACGGCCGGAGTCACCTAGTGCAG” the figure was 22300 fluorescence intensity (a.u.).
The value for “ACCCCTGCGAATATATAATTTCCCCGCGAGGCCGCGAGCCCGGAGTCACCTAGTGCAG” was 47700 fluorescence intensity (a.u.).
The value for “AATATTGTGTGTTGTTGTGTTGTCATCTGATATATTTTAGCGGAGTCACCTAGTGCAG” was 6470 fluorescence intensity (a.u.).
As for “CAGATATTATATTACGTAACATCTTCGTCAAGCTTACAATCGGAGTCACCTAGTGCAG”, the binding signal was 3850 fluorescence intensity (a.u.).
With “TCCCGCAGGAGTTCCACCCACGTGTCATAAACCATTACAGCGGAGTCACCTAGTGCAG” the figure was 12800 fluorescence intensity (a.u.); with “AACTCTCCAGTCTCCACCCACCTCACTCCACAGTCCACACCGGAGTCACCTAGTGCAG”, 3150 fluorescence intensity (a.u.); with “TAACATAGTTGATATTGTTTAATGTCATGACAAAGAATGACGGAGTCACCTAGTGCAG”, 3580 fluorescence intensity (a.u.).
With “CAGGTACTTAACTTTAGTCCCTGTCTTTAGACACTAATTTCGGAGTCACCTAGTGCAG” the figure was 5100 fluorescence intensity (a.u.).
With “AGTACTGGATGTGACACATCCTGGTACTACGAATCTGAACCGGAGTCACCTAGTGCAG” the figure was 3910 fluorescence intensity (a.u.); with “CCGCCTCGCCGCGTGCCTCTGGAACAATCTGGCGCTGCCGCGGAGTCACCTAGTGCAG”, 3700 fluorescence intensity (a.u.).
Regarding “CTCCTTCCATTTGTACCCACGTCTGCTGTCCATTGACCGGCGGAGTCACCTAGTGCAG”, the binding signal is 6910 fluorescence intensity (a.u.).
